# Source: PubChem (National Center for Advancing Translational Sciences (NCATS))
# Pf growth 48h: P. falciparum growth inhibition at 48 hours (one generation); P. falciparum luciferase growth in erythrocytes, 48 h; hit rate 5.9% among 310,000; Potency, µM (highest dose often 28.7 µM), without a hit: top-dose activity change, negative = inhibition, most hits filed as inhibitors; AID 504832; also: potency is read from the fitted curve at half-maximal effect; % is scaled to controls: 0 for no effect and ±100 for the full control effect
#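 Firefly luciferase activity from engineered P. falciparum reports growth; inhibitors lower the luminescent signal. Cultures contained 2% hematocrit erythrocytes at 0.1% final parasitemia.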
# Pf growth 96h: P. falciparum growth inhibition at 96 hour, primary screen for plastid delayed-death inhibitors; P. falciparum luciferase reporter growth, 96 h; Potency, µM (titrated, usually from 28.7 µM), for inactives: top-dose activity change, negative = inhibition, hits mostly inhibitors; hit rate 6.9% among 320,000; AID 504834; also: potency is read from the fitted curve at half-maximal effect; % is scaled to controls: 0 for no effect and ±100 for the full control effect
#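 Infected RBCs, 2% Hct / 0.05% parasitemia final; luciferase-reporter P. falciparum; cpd 96 h, 37 C, 5% CO2; luciferase detection reagent; luminescence.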
# HCMV inh: inhibitors of human cytomegalovirus | HFF cells, HCMV-luciferase reporter, 72 h; hits give low values | activity change, negative = inhibition, % at 57.5 µM | hit rate 4.5% among 410,000 | AID 1259415; in the data active = activity change below about -60%; inconclusive = no clear call, values can overlap the other calls; inactive = above about -39%; also: % is scaled to controls: 0 for no effect and ±100 for the full control effect
#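 HFF cells seeded 16 h at 37C, treated with compounds, infected with luciferase-reporter HCMV at MOI 1 PFU/cell; luciferase read at 72 h post infection, normalized to buffer-only and Salinomycin controls.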
# HCV inh: blocks hepatitis C virus; Huh7.5.1 HCVcc-Cre infection, luciferase reporter, 44 h; Potency, µM (highest dose often 41.8 µM), without a hit: at the top dose activity change, negative = inhibition, usual class: inhibitors; hit rate 3.4% among 340,000; AID 651820; also: potency is read from the fitted curve at half-maximal effect; % is scaled to controls: 0 for no effect and ±100 for the full control effect
#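 Infectious HCVcc-Cre (~0.5 moi) was added to cells just after compound, with cells seeded 4 h earlier at 1,000 per well. Luciferase activity after 44 h culture reported infection; substrate was incubated 15 min at room temperature before reading.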
# Shiga toxin inh: inhibitors of Shiga toxin in Vero cells; Vero cells, Shiga toxin protein synthesis inhibition reporter; inhibition, % at 38.7 µM; hit rate 9.2% among 290,000; in the data active = inhibition mostly above about 28%, no sharp cut-off; inactive = mostly below about 43%; also: 0% is about no effect
# Cycloheximide cs: counter-screen hit for Shiga toxin inhibitors, cycloheximide | cell reporter, cycloheximide protein synthesis inhibition counterscreen | max response, % | hit rate 12% among 300,000; in the data active = max response mostly above about 13%, no sharp cut-off; inactive = mostly below about 14%; also: read at 38.3 µM for the half of the compounds with a filed dose; 0% is about no effect
# * = called active by the depositor; i = inactive; u = inconclusive; x = no result shown; [ ] = another dose, or the depositor's remark. Hits are enriched below; roughly 21% of the tested compounds scored in any of these assays. Unless noted, calls follow the shape of the dose curve; as a rule, active = well fitted inhibition curve with a large enough effect; inconclusive = small, poorly fitted or top-dose-only effect, or another doubt; inactive = no such curve, though single readings can be large or run the other way.
SMILES,Pf growth 48h,Pf growth 96h,HCMV inh,HCV inh,Shiga toxin inh,Cycloheximide cs
CCCCCC(/C=N/Nc1ccc(S(=O)(=O)N2CCOCC2)cc1[N+](=O)[O-])=C\c1ccccc1,u,x,-95.6*,-0.1%,-14.4,-3.3
COc1cc2cc(CN(CCCN3CCOCC3)C(=O)Nc3ccccc3F)c(=O)[nH]c2cc1OC,-5.6%,28.4%,u,9.6%,-12.6,1.5
C#CCn1c(S(=O)(=O)Cc2ccc(OC)cc2)nc(-c2ccccc2)c1-c1ccccc1,u,u,-39.4,-11.1%,-18.9,3.1
COc1ccc(-c2nc(-c3ccc(Br)o3)no2)cc1,x,-15.9%,107.5,8.7%,63.9*,28.5*
O=S(=O)(c1ccc(Oc2ccc(Cl)cc2)c(S(=O)(=O)N2CCCCC2)c1)N1CCCCC1,4.65µM*,x,-31.3,5.9%,-12.5,-2.8
CC(=O)Oc1c(S(=O)(=O)c2ccc(C)cc2)c(C)nn1-c1ccccc1,5.0%,145.0%,59.6,-9.5%,-8.2,-1.5
CC(NC(=O)OCc1ccccc1)C(=O)Oc1cc2oc(=O)cc(-c3ccccc3)c2cc1Cl (stereo not given),10.5%,-28.8%,-93.8*,25.5%,-14.1,-4.2
CCS(=O)(=O)N1CC(=O)N(c2ccc(Cl)cc2)C(C)(C(=O)NC2CCCCC2)C1 (stereo not given),x,x,0.0,x,x,x
O=C(NCc1ccccc1Cl)c1ccc2c(O)c(S(=O)(=O)c3ccccc3)c(=O)[nH]c2c1,x,x,6.2,x,x,x
CCN(C(=O)CN1C(=O)NC(c2ccccc2)(c2ccc(C)c(C)c2)C1=O)C1CCCCC1 (stereo not given),6.57µM*,3.29µM*,0.0,u,x,x
COc1ccc(OC)c(C(=O)CSc2nccc(-c3ccc(Br)cc3)n2)c1,11.7µM*,u,u,u,13.0,-3.1
COc1cc2c(cc1OC)C1O[C@](CCCCN3C(=O)c4ccccc4C3=O)(C2)OC2=C1C(=O)CCC2,1.51µM*,1.51µM*,x,x,i,-0.9
c1ccc(COc2ccccc2CNC23CC4CC(CC(C4)C2)C3)cc1,u,u,-97.2*,u,-7.9,-4.6
Cc1c([N+](=O)[O-])c(C(=O)NC2CCCCC2)nn1C,6.4%,-12.5%,11.5,6.0%,-2.8,-1.7
O=C(NCCC1=CCCCC1)c1ccc(CN2CCOCC2)cc1,345.4%,91.3%,177.6,5.0%,44.6*,40.0*
Oc1ccc(C2=NNC(=NCc3ccc4c(c3)OCO4)SC2)c(O)c1,12.9%,u,-9.2,-15.0%,13.9,31.7*
COc1ccccc1NC(=O)CCc1nc(-c2ccccc2F)no1,22.2%,-0.9%,2.6,-19.0%,40.0,15.8*
COc1cccc(Cn2c(CNS(=O)(=O)c3ccc(C(C)(C)C)cc3)nc3cccnc32)c1,x,x,4.0,x,x,x
O=C(CCc1ccccc1)NC(NC(=S)Nc1cccc(Cl)c1)C(Cl)(Cl)Cl (stereo not given),u,9.28µM*,u,-12.1%,-7.1,-1.2
COc1ccccc1OCCOCCOc1ccc(C)cc1Br,-7.6%,u,u,-17.8%,-5.7,0.8
COCCNC(=O)C1Cc2c(ccc3ccccc23)O1 (stereo not given),39.4%,46.1%,-16.4,-16.5%,36.6,14.6*
O=C(Nc1ccccc1N1CCN(C(=O)c2ccccc2)CC1)c1ccc(Cl)cc1,u,-35.6%,3.3,u,29.0,0.6
NS(=O)(=O)c1ccc(CCNC(=O)c2cccc3ccccc23)cc1,1.8%,-11.0%,0.7,14.3%,13.4,-4.1
Cc1c(/C=N\NC(=O)c2c[nH]c3ccccc23)cnn1C,-10.8%,14.0%[5.75 µM],72.3,12.9%,46.3*,15.4*
O=C1/C(=C/c2ccncc2)CCC/C1=C\c1ccncc1,u,49.3%,-100.4*,6.31µM*,-20.5,-7.4
CCC1=C2CC[C@H]3C(=O)N(C)C(=O)[C@H]3[C@H]2[C@@]2(Cc3ccccc3)C(=NCCOC)OC(=O)N2C1=O,37.4%,40.4%,-6.8,15.1%,-2.0,-5.1
CC1(c2nc3ccccc3[nH]2)c2ccccc2C(=O)N1Cc1ccccc1 (stereo not given),x,x,59.4,x,x,x
CCN1CCCC1Cn1cnc2c([nH]c3ccc(OC)cc32)c1=O (stereo not given),19.7%,0.0%,12.9,-7.7%,18.8,1.2
Cc1ccc(NC(=O)c2c(C)nc(Nc3nc4ccccc4o3)nc2C)cc1,7.6%,11.2%,1.1,-14.3%,26.5,6.7
